# From the supplement of paper PMC8728848
# Many of the other results were omitted from the sample, so the strongest signals are more common in it than they were.
# B1: BT3172pd (Bacteroides thetaiotaomicron) (protein)
# chain: MLPLRAEHYYYKQISLKEGLPSNVRCILRDEQGFIWIGTKAGLGKFDGHQLKRYKHQANDPHSLLHNLIYQIAEDKQHNIWILTEKGIARYQQQSNNFTFPTDEEGNYITAYSFCLVPDGILFGGKDRIYKYSYKDSSLRLLQYFNANSFKITALSVWDSKTLLCCSRWTGLYLVDLQTGEHRRPPFDCGPEITSMITDSKNRIWIAPYSGGLRCYSRDGKLSASYTTHNSSLSNDIVLSLAEREEQLWIGTDGGGINILHPETGEISQLEYIPGRENYSLPANSILCLHNDYNNNVWAGSTCNGLISIREVSMKTYTDVVPGNDRGLSNGTVRSLYRQSPDSIWIGTDGGGINLFSPHTEKFTHYSSTWGDKVAFISGFTPGKLLISLFSKGVFVFNPATGEKQPFTIIDKETTTRLCNRGKSVNLYQNTPNTVLFLGDHIYQYHLKEKKFSTITEEEGKDIVGTLVPFDHQENLTYINDIKHIYELDDQTSRLKTVFECYTDTVISSVSHDEQGHFWIGSNFGLIHYDPVLKSRTLVPTNLFTEINMVLCDQKGKVWIGVDNMLFAYFIKEQKFVLFGESNGAIQNEYLPNARLVNEQGDAYIGGVKGMLRIDGQLLLNTSEMPELQLLDITINGESANHEWYNHPAKISVPWNSNISIRIMSREEDIFRQKIYRYQIEGLNNEYTESYNPELVIRSLLPGSYRIMASCTAKDGSWIPDQQVLELTVLPPWYRTHHHHHH
# How the values were obtained:
# Assay in all cases: glycan array binding signal (z-score within array); higher = stronger binding
# Settings in all cases: glycan notation: IUPAC condensed, linker removed
# [1] = target: Fuc(a1-2)Gal(b1-3)GalNAc(b1-3)Gal
# Outline: (§1)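 Glycan array data came from 3228 arrays in the Consortium for Functional Glycomics database, and only arrays with an available protein sequence were kept. Glycan names were put into IUPAC-condensed notation, and columns mapping to the same glycan were averaged. The binding signal is a within-array Z-score, averaged across arrays of one protein sequence run at different concentrations or buffers and across linkers. A negative Z-score can be read as non-binding.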
# [2] = target: Fuc(a1-2)Gal(b1-4)GlcNAc(b1-3)Gal(b1-4)GlcNAc(b1-3)Gal(b1-4)GlcNAc
# Outline: as §1
# [3] = target: Fuc(a1-2)Gal(b1-4)GlcNAc(b1-3)GalNAc
# Outline: as §1
# [4] = target: Fuc(a1-2)Gal(b1-4)[Fuc(a1-3)]GlcNAc(b1-3)Gal(b1-4)[Fuc(a1-3)]GlcNAc
# Outline: as §1
# [5] = target: Fuc(a1-2)[Gal(a1-3)]Gal(b1-3)GalNAc
# Outline: as §1
# [6] = target: Fuc(a1-2)[Gal(a1-3)]Gal(b1-4)GlcNAc
# Outline: as §1
# [7] = target: Fuc(a1-2)[Gal(a1-3)]Gal(b1-4)GlcNAc(b1-3)[Fuc(a1-2)[Gal(a1-3)]Gal(b1-4)GlcNAc(b1-6)]GalNAc
# Outline: as §1
# [8] = target: Fuc(a1-2)[Gal(a1-3)]Gal(b1-4)[Fuc(a1-3)]GlcNAc(b1-3)GalNAc
# Outline: as §1
# [9] = target: Fuc(a1-2)[GalNAc(a1-3)]Gal(b1-4)GlcNAc
# Outline: as §1
# [10] = target: Fuc(a1-3)GlcNAc
# Outline: as §1
# [11] = target: Fuc(a1-3)[Gal(b1-4)]GlcNAc(b1-2)Man(a1-3)[Fuc(a1-3)[Gal(b1-4)]GlcNAc(b1-2)Man(a1-6)]Man(b1-4)GlcNAc(b1-4)[Fuc(a1-6)]GlcNAc
# Outline: as §1
# [12] = target: Gal(a1-2)Gal
# Outline: as §1
# [13] = target: Gal(a1-3)Gal(b1-4)Glc
# Outline: as §1
# [14] = target: Gal(a1-3)Gal(b1-4)GlcNAc
# Outline: as §1
# [15] = target: Gal(a1-3)Gal(b1-4)[Fuc(a1-3)]GlcNAc(b1-2)Man(a1-3)[Gal(a1-3)Gal(b1-4)[Fuc(a1-3)]GlcNAc(b1-2)Man(a1-6)]Man(b1-4)GlcNAc(b1-4)GlcNAc
# Outline: as §1
# [16] = target: Gal(a1-3)[Gal(a1-4)]Gal(b1-4)GlcNAc
# Outline: as §1
# [17] = target: Gal(b1-3)GlcNAc(b1-6)[Gal(b1-3)]GalNAc
# Outline: as §1
# [18] = target: Gal(b1-4)GlcNAc(b1-2)Man(a1-3)[Gal(b1-4)GlcNAc(b1-2)Man(a1-6)]Man(b1-4)GlcNAc(b1-4)[Fuc(a1-6)]GlcNAc
# Outline: as §1
# [19] = target: Gal(b1-4)GlcNAc(b1-2)Man(a1-3)[Man(a1-6)]Man(b1-4)GlcNAc(b1-4)GlcNAc
# Outline: as §1
# [20] = target: Gal(b1-4)GlcNAc(b1-2)Man(a1-6)[GlcNAc(b1-2)Man(a1-3)]Man(b1-4)GlcNAc(b1-4)GlcNAc
# Outline: as §1
# [21] = target: Gal(b1-4)GlcNAc(b1-2)[Gal(b1-4)GlcNAc(b1-4)]Man(a1-3)[GlcNAc(b1-4)][Gal(b1-4)GlcNAc(b1-2)Man(a1-6)]Man(b1-4)GlcNAc(b1-4)GlcNAc
# Outline: as §1
# [22] = target: Gal(b1-4)GlcNAc(b1-3)Gal(b1-4)GlcNAc(b1-3)Gal(b1-4)GlcNAc(b1-3)Gal(b1-4)GlcNAc(b1-3)Gal(b1-4)GlcNAc(b1-2)Man(a1-3)[Gal(b1-4)GlcNAc(b1-3)Gal(b1-4)GlcNAc(b1-3)Gal(b1-4)GlcNAc(b1-3)Gal(b1-4)GlcNAc(b1-3)Gal(b1-4)GlcNAc(b1-2)Man(a1-6)]Man(b1-4)GlcNAc(b1-4)GlcNAc
# Outline: as §1
# [23] = target: Gal(b1-4)GlcNAc(b1-3)Gal(b1-4)GlcNAc(b1-3)GalNAc
# Outline: as §1
# [24] = target: Gal(b1-4)GlcNAc(b1-3)Gal(b1-4)[Fuc(a1-3)]GlcNAc(b1-3)Gal(b1-4)[Fuc(a1-3)]GlcNAc
# Outline: as §1
# [25] = target: Gal3S(b1-4)GlcNAc
# Outline: as §1
# [26] = target: GalNAc(a1-3)GalNAc
# Outline: as §1
# [27] = target: GalNAc(b1-4)GlcNAc(b1-2)Man(a1-3)[GalNAc(b1-4)GlcNAc(b1-2)Man(a1-6)]Man(b1-4)GlcNAc(b1-4)GlcNAc
# Outline: as §1
# [28] = target: GalNAc3S(b1-4)[Fuc(a1-3)]GlcNAc
# Outline: as §1
# [29] = target: Glc(a1-6)Glc(a1-6)Glc(a1-6)Glc
# Outline: as §1
# [30] = target: GlcA3S(b1-3)Gal(b1-4)GlcNAc(b1-2)Man
# Outline: as §1
# [31] = target: GlcNAc(a1-4)Gal(b1-4)GlcNAc(b1-3)Gal(b1-4)GlcNAc
# Outline: as §1
# [32] = target: GlcNAc(b1-2)[GlcNAc(b1-6)]Man(a1-6)[GlcNAc(b1-4)][GlcNAc(b1-2)Man(a1-3)]Man(b1-4)GlcNAc(b1-4)GlcNAc
# Outline: as §1
# [33] = target: GlcNAc(b1-3)Gal(b1-4)GlcNAc(b1-3)Gal(b1-4)GlcNAc(b1-2)[GlcNAc(b1-3)Gal(b1-4)GlcNAc(b1-3)Gal(b1-4)GlcNAc(b1-6)]Man(a1-6)[GlcNAc(b1-3)Gal(b1-4)GlcNAc(b1-3)Gal(b1-4)GlcNAc(b1-2)Man(a1-3)]Man(b1-4)GlcNAc(b1-4)[Fuc(a1-6)]GlcNAc
# Outline: as §1
# [34] = target: GlcNAc(b1-3)GalNAc
# Outline: as §1
# [35] = target: Man(a1-3)[Man(a1-6)]Man
# Outline: as §1
# [36] = target: Man(a1-3)[Man(a1-6)]Man(b1-4)GlcNAc(b1-4)GlcNAc
# Outline: as §1
# [37] = target: Neu5Ac(a2-3)Gal(b1-3)[Fuc(a1-4)]GlcNAc
# Outline: as §1
# [38] = target: Neu5Ac(a2-3)Gal(b1-3)[GlcNAc(b1-6)]GalNAc
# Outline: as §1
# [39] = target: Neu5Ac(a2-3)Gal(b1-4)Glc
# Outline: as §1
# [40] = target: Neu5Ac(a2-3)Gal(b1-4)GlcNAc(b1-2)[Neu5Ac(a2-3)Gal(b1-4)GlcNAc(b1-4)]Man(a1-3)[GlcNAc(b1-4)][Neu5Ac(a2-3)Gal(b1-4)GlcNAc(b1-2)[Neu5Ac(a2-3)Gal(b1-4)GlcNAc(b1-6)]Man(a1-6)]Man(b1-4)GlcNAc(b1-4)GlcNAc
# Outline: as §1
# [41] = target: Neu5Ac(a2-3)Gal(b1-4)GlcNAc(b1-3)GalNAc
# Outline: as §1
# [42] = target: Neu5Ac(a2-3)Gal(b1-4)GlcNAc(b1-6)[Gal(b1-3)]GalNAc
# Outline: as §1
# [43] = target: Neu5Ac(a2-3)Gal(b1-4)GlcNAc6S
# Outline: as §1
# [44] = target: Neu5Ac(a2-3)Gal(b1-4)[Fuc(a1-3)]GlcNAc(b1-2)Man
# Outline: as §1
# [45] = target: Neu5Ac(a2-3)Gal6S(b1-4)GlcNAc
# Outline: as §1
# [46] = target: Neu5Ac(a2-6)Gal
# Outline: as §1
# [47] = target: Neu5Ac(a2-6)Gal(b1-4)GlcNAc(b1-2)Man(a1-6)[Gal(b1-4)GlcNAc(b1-2)Man(a1-3)]Man(b1-4)GlcNAc(b1-4)GlcNAc
# Outline: as §1
# [48] = target: Neu5Ac(a2-6)Gal(b1-4)GlcNAc(b1-3)Gal(b1-4)GlcNAc(b1-2)Man(a1-3)[Neu5Ac(a2-6)Gal(b1-4)GlcNAc(b1-3)Gal(b1-4)GlcNAc(b1-2)Man(a1-6)]GalNAc
# Outline: as §1
# [49] = target: Neu5Ac(a2-6)Gal(b1-4)GlcNAc(b1-3)Gal(b1-4)GlcNAc(b1-6)[Gal(b1-3)]GalNAc
# Outline: as §1
# [50] = target: Neu5Ac(a2-6)Gal(b1-4)GlcNAc(b1-3)[Neu5Ac(a2-6)Gal(b1-4)GlcNAc(b1-6)]GalNAc
# Outline: as §1
# [51] = target: Neu5Ac(a2-6)Gal(b1-4)GlcNAc(b1-6)GalNAc
# Outline: as §1
# [52] = target: Neu5Ac(a2-8)Neu5Ac(a2-3)Gal(b1-4)GlcNAc
# Outline: as §1
# [53] = target: Neu5Ac(b2-6)Gal(b1-4)GlcNAc
# Outline: as §1
# [54] = target: Neu5Ac(b2-6)GalNAc
# Outline: as §1
binder,measurement,setting,value
B1,glycan array binding signal (z-score),[1],-1.16
same,glycan array binding signal (z-score),[2],-0.03
same,glycan array binding signal (z-score),[3],-0.024
same,glycan array binding signal (z-score),[4],-0.649
same,glycan array binding signal (z-score),[5],0.258
same,glycan array binding signal (z-score),[6],-0.52
same,glycan array binding signal (z-score),[7],5.41
same,glycan array binding signal (z-score),[8],-0.194
same,glycan array binding signal (z-score),[9],-0.511
same,glycan array binding signal (z-score),[10],-0.076
same,glycan array binding signal (z-score),[11],2.04
same,glycan array binding signal (z-score),[12],-0.237
same,glycan array binding signal (z-score),[13],-0.327
same,glycan array binding signal (z-score),[14],-0.339
same,glycan array binding signal (z-score),[15],2.4
same,glycan array binding signal (z-score),[16],2.39
same,glycan array binding signal (z-score),[17],-0.299
same,glycan array binding signal (z-score),[18],-0.075
same,glycan array binding signal (z-score),[19],-0.349
same,glycan array binding signal (z-score),[20],0.924
same,glycan array binding signal (z-score),[21],-0.47
same,glycan array binding signal (z-score),[22],5.07
same,glycan array binding signal (z-score),[23],-0.264
same,glycan array binding signal (z-score),[24],-0.565
same,glycan array binding signal (z-score),[25],0.279
same,glycan array binding signal (z-score),[26],-0.288
same,glycan array binding signal (z-score),[27],-0.134
same,glycan array binding signal (z-score),[28],6.05
same,glycan array binding signal (z-score),[29],0.665
same,glycan array binding signal (z-score),[30],-0.286
same,glycan array binding signal (z-score),[31],-0.207
same,glycan array binding signal (z-score),[32],-0.604
same,glycan array binding signal (z-score),[33],-0.268
same,glycan array binding signal (z-score),[34],3.09
same,glycan array binding signal (z-score),[35],-0.387
same,glycan array binding signal (z-score),[36],0.075
same,glycan array binding signal (z-score),[37],-0.042
same,glycan array binding signal (z-score),[38],-0.406
same,glycan array binding signal (z-score),[39],4.78
same,glycan array binding signal (z-score),[40],-0.441
same,glycan array binding signal (z-score),[41],0.355
same,glycan array binding signal (z-score),[42],-0.43
same,glycan array binding signal (z-score),[43],2.43
same,glycan array binding signal (z-score),[44],-0.094
same,glycan array binding signal (z-score),[45],0.228
same,glycan array binding signal (z-score),[46],4.96
same,glycan array binding signal (z-score),[47],0.765
same,glycan array binding signal (z-score),[48],-0.692
same,glycan array binding signal (z-score),[49],6.02
same,glycan array binding signal (z-score),[50],5.76
same,glycan array binding signal (z-score),[51],0.094
same,glycan array binding signal (z-score),[52],-0.788
same,glycan array binding signal (z-score),[53],-1.02
same,glycan array binding signal (z-score),[54],0.736
